# Molecular target: T1, Aspartate--tRNA(Asp/Asn) ligase (Mycobacterium tuberculosis (strain ATCC 25618 / H37Rv)) (UniProt P9WFW3)
# T1 sequence (whole entry): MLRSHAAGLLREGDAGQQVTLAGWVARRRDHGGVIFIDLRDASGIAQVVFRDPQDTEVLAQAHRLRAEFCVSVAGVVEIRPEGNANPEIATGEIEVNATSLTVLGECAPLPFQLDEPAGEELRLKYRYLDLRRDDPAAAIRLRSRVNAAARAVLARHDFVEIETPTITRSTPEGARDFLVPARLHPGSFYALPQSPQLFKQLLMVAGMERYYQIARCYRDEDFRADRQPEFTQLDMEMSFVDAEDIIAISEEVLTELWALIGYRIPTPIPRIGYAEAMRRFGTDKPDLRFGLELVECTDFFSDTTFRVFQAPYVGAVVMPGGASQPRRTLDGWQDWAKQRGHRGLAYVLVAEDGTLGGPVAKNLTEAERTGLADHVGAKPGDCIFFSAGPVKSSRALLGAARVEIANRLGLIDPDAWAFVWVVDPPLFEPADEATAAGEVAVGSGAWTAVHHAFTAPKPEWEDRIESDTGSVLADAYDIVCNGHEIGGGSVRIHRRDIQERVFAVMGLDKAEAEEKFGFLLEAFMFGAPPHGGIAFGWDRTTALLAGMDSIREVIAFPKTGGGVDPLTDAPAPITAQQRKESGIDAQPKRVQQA
# Experiment: Assay for Asp RNA synthetase-1 from Mycobacterium tuberculosis
# Assay type: functional
# Set-up: scale not given: in the data most compounds retested in dose-response had high values
# Settings: 30 µM
row,Structure (SMILES),Percent Effect
1,COc1ccc(C2CC(=O)Nc3c2cnn3C2CCCC2)cc1 (stereo not given),-1.45%
2,O=C(CCC1CCCC1)NCCn1nc(C2CCNC2)c2cccnc21 (stereo not given),-0.368%
3,c1ccc(Cn2cc3c(n2)C(COCC2CC2)OCC3)nc1 (stereo not given),4.12%
4,Cc1nccn1C1CCCN(C(=O)c2cc3ccccc3[nH]2)C1 (stereo not given),0.714%
5,CC(C)Nc1nc(N2CCOCC2)nc2c1CN(CC(=O)N(C)C)CC2,12.1%
6,COc1ccc(NC(=O)N2CCCC2c2ccco2)cc1OC (stereo not given),1.24%
7,Cn1cccc1CNC(=O)CCCc1nnc2ccccn12,1.36%
8,c1cncc(-c2ccc3c(c2)C2(CC3)CCN(c3nncs3)CC2)c1,1.44%
9,CCn1cc2c(n1)CN(Cc1ccoc1)CC2COCC1CC1 (stereo not given),-4.69%
10,Cc1nc(N2CCOCC2)nc2c1CN(C(=O)Cc1ccccn1)CC2,-2.71%
11,O=C1COC2(COCCN(Cc3ccsc3)C2)CN1c1ccc(F)cc1 (stereo not given),2.55%
12,N#Cc1cccc(NC(=O)N[C@H](CO)c2ccccc2)c1,3.31%
13,Cc1ccc(NC(=O)N2CCC(NC(=O)c3ccc(C)o3)CC2)cc1,-0.605%
14,O=C(NCCOc1ccc2c(c1)OCO2)N1CCC1,0.81%
15,Cc1cc(C)c(CNC(=O)N2CCCC2c2ccccc2)c(=O)[nH]1 (stereo not given),-3.97%
16,Cc1cnn(CC2CCCN2C(=O)c2ccc3cc[nH]c3c2)c1 (stereo not given),-4.26%
17,CCOCC1CN(C(=O)C2=CCCC2)Cc2cnn(CC)c21 (stereo not given),-0.107%
18,COc1cccn(CC(=O)N(C)Cc2ccoc2)c1=O,-1.64%
19,O[C@H]1CCN(Cc2ccoc2)[C@H]1Cc1cccnc1,6.58%
20,O=C(c1ccco1)N1CCOCC2(C1)CN(c1ccccc1)C(=O)CO2 (stereo not given),8.44%

# Reference: ChEMBL document CHEMBL3988442, “University of Dundee, Small-Polar-MMV Screening Library” (2021)
